The values below are quoted from earlier work in PubChem BioAssay AID977611.

The nature of the series: PubChem AID 977611. Particulars: PDB protein-ligand complexes, literature Kd.

Molecules are shown by their SMILES. Counter-ions that a name gives are not always drawn. Screen size: about 3,900 compounds; about 3,900 (100%) were called active. The limit is not given here; nearly all actives have Kd up to about 4200 µM. So high a share suggests a set chosen from earlier hits. Some of the results follow. Bridge positions count the residues as written; N and C are the ends. Where a SMILES comes first, the peptide text is derived from it. Peptide text beside a SMILES is read from it. [ ]: non-standard residue; d: D form. * marks the point of attachment. Orn(CH(NH2)2) = NC(N)NCCC[C@H](N)C(=O)O; Tfa = O=C(C(F)(F)F)*

As to `NC(N)=NCCC[C@@H](C(=O)O)N1[C@H](O)CC[C@@H]1C(=O)O`, the Kd – broadly, a measure of binding affinity in units of concentration – (protein: Nopaline-binding periplasmic protein NocT WT, PDB entry 4pow) is 0.5 µM (active).
Take `NC(N)=NCCC[C@@H](C(=O)O)N1[C@@H](C(=O)O)CC[C@@H]1O`: the Kd (protein: Nopaline-binding periplasmic protein NocT-M117N, PDB entry 4pp0) was 39.9 µM (active).
Consider `C[N+](C)(C)CCO[P+](O)(O)O`, for which the equilibrium dissociation constant (Kd) (protein: Ficolin-2, PDB entry 4nyt) is 4100 µM (active).
As for `CC(O)C1C(=O)[C@H]2[C@@H]3c4c[nH]c5cccc(c45)C[C@@H]3C(C)(C)N2C1=O` (some centres not stated), for the setting “protein: Sarcoplasmic/endoplasmic reticulum calcium ATPase 1, PDB entry 2EAS”, the Kd was 0.007 µM (active).
Turning to `CC(=O)N[C@H]1[C@H](O[C@H]2[C@H](O)[C@@H](O)CN[C@@H]2CO)O[C@H](CO)[C@@H](O[C@@H]2O[C@H](CO)[C@@H](O)[C@H](O)[C@H]2NC(C)=O)[C@@H]1O`, the Kd (protein: Lysozyme C, PDB entry 4hpi) is 14.2 µM (active).
`CC(=O)N[C@H]1[C@H](O[C@H]2[C@H](O)[C@@H](O)CN[C@@H]2CO)O[C@H](CO)[C@@H](O[C@@H]2O[C@H](CO)[C@@H](O[C@@H]3O[C@H](CO)[C@@H](O)[C@H](O)[C@H]3NC(C)=O)[C@H](O)[C@H]2NC(C)=O)[C@@H]1O`: the Kd (protein: Lysozyme C, PDB entry 4hp0) is 0.76 µM (active).
`OC[C@H]1O[C@@H](O)[C@H](O)[C@@H](O)[C@@H]1S[C@@H]1O[C@@H](CO[P+](O)(O)O)[C@@H](O)[C@H](O)[C@H]1O`: the Kd (protein: 6-phospho-beta-glucosidase, PDB entry 4ipn) was 409 µM (active).
`CO[C@H]1O[C@H](CO)[C@@H](O)[C@H](O)[C@@H]1S[C@H]1O[C@H](CO)[C@@H](O)[C@H](O)[C@@H]1O`: the Kd (protein: MANNOSYL-OLIGOSACCHARIDE 1,2-ALPHA-MANNOSIDASE, PDB entry 4ayp) was 0.755 µM (active).
On to `O[C@@H]1[C@H](O)[C@@H](CO[P+](O)(O)O)O[C@@H]1O`, for which the Kd is 1000 µM (active) (protein: Transcriptional regulator LsrR, PDB entry 4l5j) and 995 µM (active) (protein: Transcriptional regulator LsrR, PDB entry 4l51).
On to `O=C1OC[C@@H](O[C@@H]2OC[C@@H](O[C@@H]3OC[C@@H](O)[C@H](O)[C@H]3O)[C@H](O)[C@H]2O)[C@H](O)[C@H]1O`, for which the equilibrium dissociation constant (Kd) (protein: Selenomethionine XBP1, PDB entry 4g68) is 0.012 µM (active).
For the compound `CC(C)[C@@H]1NC(=O)[C@H](Cc2c[nH]cn2)NC(=O)[C@H](Cc2ccc(O)cc2)NC(=O)[C@H]([C@@H](C)O)NC(=O)[C@H](Cc2c[nH]cn2)NC(=O)[C@H](Cc2ccc(O)cc2)NC(=O)CSC[C@@H](C(N)=O)NC(=O)[C@H](Cc2ccc(O)cc2)NC(=O)[C@H](Cc2ccc(O)cc2)NC(=O)[C@H](CC(N)=O)NC(=O)[C@H]([C@@H](C)O)NC(=O)[C@H](CCCN=C(N)N)NC(=O)[C@H](CCCN=C(N)N)NC(=O)[C@H](CCCCNC(=O)C(F)(F)F)NC1=O` ({CH2CO}-YHTYHVK(Tfa)RRTNYYC-NH2; thioether N-14), the Kd (protein: NAD-dependent protein deacetylase sirtuin-2, SIRT2, PDB entry 4l3o) is 1 µM (active).
For the compound `Cc1noc(C)c1-c1ccc(-c2[nH]c3cncc[n+]3c2NC(C)(C)C)cc1`, under “protein: Bromodomain-containing protein 4 BRD4, PDB entry 4wiv”, the Kd was 0.55 µM (active).
For the compound `CC(C)[C@H](N)C(=O)N[C@@H](CCC(=O)O)C(=O)N[C@@H](CCC(N)=O)C(=O)N[C@@H](Cc1cnc[nH]1)C(=O)N[C@@H](Cc1cnc[nH]1)C(=O)N[C@@H](CCCNC(N)N)C(=O)N[C@@H](CCCNC(N)N)C(=O)N[C@H](C(=O)N[C@@H](CC(=O)O)C(=O)N[C@@H](CC(N)=O)C(=O)N[C@@H](CC(=O)O)C(=O)O)[C@@H](C)O` (H-VEQHH[Orn(CH(NH2)2)][Orn(CH(NH2)2)]TDND-OH), the dissociation constant Kd (protein: 13F6-1-2 Fab fragment heavy chain, PDB entry 2qhr) was 0.041 µM (active).
Regarding `CC(=O)N[C@@H](CO)C(=O)N[C@@H](Cc1cnc[nH]1)C(=O)N[C@H](C(=O)N[C@@H](C)C(=O)N[C@H](C(=O)N[C@@H](CCC(=O)O)C(=O)N[C@@H](CC(N)=O)C(=O)N[C@@H](C)C(=O)N[C@@H](CC(C)C)C(=O)O)C(C)C)C(C)C`, where the note is “protein: HLA class I histocompatibility antigen, B-39 alpha chain, PDB entry 4o2c”, the Kd was 0.01 µM (active).
Turning to `CC(=O)N[C@@H](Cc1ccccc1)C(=O)N[C@@H](Cc1cnc[nH]1)C(=O)N[C@H](C(=O)N[C@@H](C)C(N)=O)[C@@H](C)O` (Ac-FHTA-NH2), the Kd (protein: DNA REPAIR AND RECOMBINATION PROTEIN RADA, PDB entry 4b3b) is 250 µM (active).
Consider `CC[C@H](C)[C@H](NC(=O)[C@H](CCC(=O)O)NC(=O)[C@H](Cc1cnc[nH]1)NC(=O)[C@@H](NC(=O)[C@@H](NC(=O)[C@H](CO)NC(C)=O)[C@@H](C)O)C(C)C)C(=O)N[C@@H](CC(C)C)C(=O)N[C@@H](CO)C(=O)N[C@@H](CCCCN)C(=O)N[C@@H](CC(C)C)C(=O)N[C@@H](CO)C(=O)O` (Ac-STVHEILSKLS-OH), for which the Kd (protein: S100A10, PDB entry 1bt6) was 2 µM (active).
